{
  "source": "PubChem BioAssay AID651812",
  "about": "(National Center for Advancing Translational Sciences (NCATS), 2012)",
  "note": "Out of some 2,100 compounds screened, about 650 (31%) were called active. About 16% were inconclusive and are not listed. The list shows a part of the results. Unmarked numbers belong to inactive results. Calls come from the whole dose curve; as a rule, active = well fitted inhibition curve with a large enough effect; inconclusive = small, poorly fitted or top-dose-only effect; inactive = flat fitted curve, though single readings scatter. Potency is the fitted concentration of half-maximal effect.",
  "data": [
    {"test": "qHTS for inhibitors of Vif-A3G interactions: Cherry picks; note: nearly all actives have a fitted effect of over 80% in size; for activity, negative = fluorescence increase: % of control where 0% means no effect", "conditions": "HeLa A3G-eYFP + Vif (tagged APOBEC3G with the HIV-1 protein that degrades it), 24 h; Potency: eYFP fluorescence increase; series mostly up to 36.9 µM; activity, negative = fluorescence increase: at the top concentration", "summary_of_the_method": "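Cherry-picked compounds tested at several concentrations on A3G-eYFP/Vif HeLa cells for 24 hours; loss of Vif-driven degradation read as eYFP fluorescence by cytometric plate imaging, 488 nm excitation, 500-530 nm emission.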", "values": [
      {"smiles": "CCCCN1C(=O)/C(=C2/Sc3ccccc3N2C)S/C1=N\\c1ncn[nH]1", "Potency": "18.4 µM (active)"},
      {"smiles": "COc1ccc(NC(=O)C(NC(=O)/C=C\\c2ccc3c(c2)OCO3)c2ccccc2)cc1", "note": "(stereo not drawn)", "activity, negative = fluorescence increase": "-4.24% [at 46.1 µM]"},
      {"smiles": "Cc1cc(/C=C2\\NC(=S)N(C)C2=O)ccc1N1CCCC1", "Potency": "8.86 µM (active)"},
      {"smiles": "Nc1nc2n[nH]nc2c(=O)[nH]1", "activity, negative = fluorescence increase": "-21.5%"},
      {"smiles": "CN(Cc1cnn(Cc2ccccc2)c1)C(=O)c1cccc(S(=O)(=O)N2CCOCC2)c1", "activity, negative = fluorescence increase": "-3.86%"},
      {"smiles": "CC(=O)c1cccc(-c2ccnc3c2CC(C(=O)NCC2CCOCC2)O3)c1", "note": "(stereo not drawn)", "activity, negative = fluorescence increase": "-5.46%"},
      {"smiles": "CC(C)n1cc(/C=C/c2cc[n+](C)cc2)c2ccccc21", "Potency": "0.25 µM (active)"},
      {"smiles": "CCCCN(CCC(=O)O)c1ccc(/C=C/c2ccnc3ccccc23)cc1", "Potency": "18.4 µM (active)"},
      {"smiles": "CC(=O)n1c2ccccc2c2nc3ccccc3nc21", "Potency": "9.2 µM (active)"},
      {"smiles": "COc1cc(-c2cnc3c(NC(C)=O)cc(-c4ccccc4CN(C)C)cn23)cc(OC)c1OC", "activity, negative = fluorescence increase": "-4.76%"},
      {"smiles": "COc1cccc(C2=CC(c3ccccc3)n3nnnc3N2)c1", "note": "(stereo not drawn)", "activity, negative = fluorescence increase": "-0.672%"},
      {"smiles": "O=C(NCc1ccccc1)c1cccc2c1C(=O)c1ccc(/C=C/c3ccccc3)cc1S2(=O)=O", "Potency": "18.4 µM (active)"},
      {"smiles": "CCOC(=O)c1sc(NC(=S)NC(=O)c2ccco2)nc1C", "activity, negative = fluorescence increase": "10.5% [at 46.1 µM]"},
      {"smiles": "CN(C)c1ccc(/C=C2\\C(=N)N3N=C(CC(=O)N4CCCCC4)SC3=NC2=O)cc1", "Potency": "18.4 µM (active)"},
      {"smiles": "CN(C)c1ccc2ccc3cccc4ccc1c2c34", "Potency": "14.6 µM (active)"},
      {"smiles": "COc1ccc(/C=C/C(=O)c2ccc([N+](=O)[O-])o2)cc1", "activity, negative = fluorescence increase": "-6.52%"},
      {"smiles": "CCc1ccc2nc(SCC(=O)Nc3ccccc3N3CCOCC3)c(C#N)cc2c1", "activity, negative = fluorescence increase": "-24.4% [at 46.1 µM]"},
      {"smiles": "Cc1nc(-c2ccc(Cl)cc2)sc1C(=O)NN", "activity, negative = fluorescence increase": "0.88%"},
      {"smiles": "CSc1ccc(/C=N/NC(=O)c2ccccc2Cl)cc1", "activity, negative = fluorescence increase": "-7%"},
      {"smiles": "CCS(=O)(=O)C1=NN2C(=N)/C(=C\\c3ccc(SCc4ccco4)o3)C(=O)N=C2S1", "activity, negative = fluorescence increase": "-18.8% [at 46.1 µM]"},
      {"smiles": "Nc1c(C(=O)N/N=C/c2cccnc2)oc2nc(-c3ccccc3)cc(-c3ccco3)c12", "Potency": "5.8 µM (active)"},
      {"smiles": "Cn1c(=O)c(N)c2c3c(c(Br)ccc31)C(=O)c1ccccc1-2", "Potency": "2.91 µM (active)"},
      {"smiles": "CCn1c(O)c(/C=N/N=C/c2ccc(OC)cc2)c2cc(C3=NNC(=O)CC3)ccc21", "Potency": "5.8 µM (active)"},
      {"smiles": "Nc1c(C(=O)Nc2ccc(S(=O)(=O)N3CCCC3)cc2)sc2nc3cc4c(cc3cc12)CCC4", "Potency": "8.2 µM (active)"},
      {"smiles": "CCCC(=O)NC(c1ccc(OC)cc1)c1ccc2cccnc2c1O", "note": "(stereo not drawn)", "activity, negative = fluorescence increase": "2.17% [at 46.1 µM]"},
      {"smiles": "COC(=O)c1cc(Nc2nc3ccccc3nc2NS(=O)(=O)c2ccc(C)cc2)ccc1Cl", "activity, negative = fluorescence increase": "7.34% [at 46.1 µM]"},
      {"smiles": "O=C1NC(=Nc2ccc(O)cc2)S/C1=C/c1ccco1", "activity, negative = fluorescence increase": "0.269%"},
      {"smiles": "COc1ccc(-c2n[nH]c3c2CN(C(=O)c2ccc(OC)c(OC)c2)CC3)cc1", "activity, negative = fluorescence increase": "1.56%"},
      {"smiles": "CC1(C(=O)NCc2ccccc2)Cc2c(-c3ccc(C(N)=O)cc3)ccnc2O1", "note": "(stereo not drawn)", "activity, negative = fluorescence increase": "-2.29%"},
      {"smiles": "Cc1ccc(S(=O)(=O)N2CCN(C(=O)CSC(=S)N3CCCC3)CC2)c(C)c1", "activity, negative = fluorescence increase": "2.82% [at 46.1 µM]"},
      {"smiles": "CCN1/C(=C\\C=C(C(C)=O)C(C)=O)Sc2ccccc21", "Potency": "20.6 µM (active)"},
      {"smiles": "Cc1ccc(C=NNC(=O)c2cc(-c3cccnc3)nc3ccccc23)o1", "activity, negative = fluorescence increase": "-9.91%"},
      {"smiles": "CCOC(=O)c1ccc(NC(=S)NC(=O)C2CCCC2)cc1", "activity, negative = fluorescence increase": "13.5% [at 46.1 µM]"},
      {"smiles": "COC(=O)c1sc(NC(=O)c2ccc([N+](=O)[O-])o2)c(C#N)c1C", "activity, negative = fluorescence increase": "-13.6%"},
      {"smiles": "CC(=O)Nc1cccc(-c2ccnc3c2CC(C(=O)Nc2cccc(N(C)C)c2)O3)c1", "note": "(stereo not drawn)", "activity, negative = fluorescence increase": "-3.68%"},
      {"smiles": "CC(=O)N/N=C/c1cc(C(C)(C)C)cc(/C=N/NC(C)=O)c1O", "Potency": "23.1 µM (active)"},
      {"smiles": "Cc1nc(NC(=O)/C=C/c2ccco2)sc1C", "activity, negative = fluorescence increase": "-4.83%"},
      {"smiles": "COc1ccc(NC(=O)c2sc3nc(C(F)(F)F)cc(C)c3c2N)cc1OC", "Potency": "23.1 µM (active)"},
      {"smiles": "O=C(c1ccccn1)C1CCCN(Cc2cn[nH]c2-c2cc3ccccc3o2)C1", "note": "(stereo not drawn)", "activity, negative = fluorescence increase": "-0.654%"},
      {"smiles": "CCOC(=O)c1sc2cc([N+](=O)[O-])cc(SCC(C)C)c2c1N", "Potency": "2.91 µM (active)"},
      {"smiles": "CCN(CC)c1nc(C)c(C(=S)Nc2cc([N+](=O)[O-])ccc2Cl)s1", "activity, negative = fluorescence increase": "7.74% [at 46.1 µM]"},
      {"smiles": "O=C(O)c1ccc(NS(=O)(=O)c2cccc(C(=O)Nc3ccccc3[N+](=O)[O-])c2)cc1", "activity, negative = fluorescence increase": "-3.19%"},
      {"smiles": "O=C(Cc1n[nH]c(=O)c2ccccc12)OCC(=O)c1ccc2c(c1)OCCO2", "activity, negative = fluorescence increase": "-14.4%"},
      {"smiles": "N#C/C(=C\\c1cccc(O)c1)c1nc2ccccc2o1", "Potency": "3.14 µM (active)"},
      {"smiles": "COc1cc(N2CCCC2)c(OC)cc1/C=C(/C#N)c1ccc(F)cc1", "Potency": "18.4 µM (active)"},
      {"smiles": "O=c1[nH]ncc2c3ccccc3n(Cc3cccc(Cl)c3)c12", "Potency": "23.1 µM (active)"},
      {"smiles": "C/C(=N\\NC(=O)c1cc(C)nc2ccccc12)c1ccncc1", "activity, negative = fluorescence increase": "-2.34%"},
      {"smiles": "COc1ccc(-n2c(O)c(/C=N/NS(=O)(=O)c3cccc([N+](=O)[O-])c3)c3ccccc3c2=O)cc1OC", "Potency": "15.8 µM (active)"},
      {"smiles": "CC(C)(C)c1ccc(C(=O)C[n+]2cccc3cc(Cl)ccc32)cc1", "Potency": "20.6 µM (active)"},
      {"smiles": "Cc1ccc(/C=N/NC(=O)c2ccc3ccccc3c2)s1", "activity, negative = fluorescence increase": "-17.8%"},
      {"smiles": "S=C(Nc1cccc2ccccc12)NN1CCCCCC1", "activity, negative = fluorescence increase": "10.3% [at 46.1 µM]"},
      {"smiles": "C=CCN1C(=O)/C(=C2/Sc3ccc(OC)cc3N2C)SC1=Nc1cccc(O)c1", "Potency": "18.4 µM (active)"},
      {"smiles": "COc1ccc(N2C(=O)CC(Sc3nc(C)c4c(n3)CCCC4)C2=O)cc1", "note": "(stereo not drawn)", "activity, negative = fluorescence increase": "-0.198%"},
      {"smiles": "CCc1ccc(/C=N/NC(=O)c2cc(-c3ccncc3)nc3ccccc23)s1", "activity, negative = fluorescence increase": "-2.61%"},
      {"smiles": "COC1=C/C(=C/c2c(N)n3nc(-c4ccc(C)cc4)sc3nc2=O)C=CC1=O", "Potency": "14.6 µM (active)"},
      {"smiles": "CN(C)c1ccc(/C=C/c2ccnc3ccccc23)cc1", "Potency": "18.4 µM (active)"},
      {"smiles": "N#C/C(=C/c1ccc(N2CCOCC2)o1)c1ccc(Cl)cc1", "Potency": "1.46 µM (active)"},
      {"smiles": "O=C(N/N=C/c1cccc(F)c1)c1cc(-c2ccco2)nc2ccccc12", "activity, negative = fluorescence increase": "-0.017%"},
      {"smiles": "COc1cc(Cl)c(C)cc1Nc1nc2ccccc2nc1NS(=O)(=O)c1ccccc1", "Potency": "16.4 µM (active)"},
      {"smiles": "Cc1cccc(Nc2nnc(SC/C(O)=C(\\C#N)c3nc4ccccc4[nH]3)s2)c1", "activity, negative = fluorescence increase": "-16.6% [at 46.1 µM]"},
      {"smiles": "CCCCOc1ccc(-c2cc(C(F)(F)F)c(C#N)c(SCC(=O)O)n2)cc1", "Potency": "18.4 µM (active)"},
      {"smiles": "COc1ccc(NC(=O)CN2C(=O)C3(SCC(=O)N3c3ccccc3)c3ccccc32)cc1Cl", "note": "(stereo not drawn)", "activity, negative = fluorescence increase": "-4.85% [at 46.1 µM]"},
      {"smiles": "Cc1cc(C)n(-c2nnc3n2N=C(c2c[nH]c4ccccc24)CS3)n1", "activity, negative = fluorescence increase": "-5.16%"}
    ]}
  ]
}
